# Assay outcomes (PubChem BioAssay)
# The list is not random: actives were taken first. Their share in the collection is about 3.1%.
# FadD28 FP inh = inhibitors of Mycobacterium tuberculosis FadD28 bisubstrate binding; FadD28 bisubstrate probe binding, fluorescence polarization; inhibition, % at 12.5 µM; 360,000 compounds, 0.22% hits; AID 588549; in the data active means inhibition above about 8.5%, passing the limit was not always enough
# Mtb FBA inh = Mtb fructose-bisphosphate aldolase inhibition | P9WQA3 | purified M. tuberculosis FBA, fluorescence read-out | inhibition, % at 1 µM | 360,000 compounds, 2.3% hits;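 further: 0% = vehicle and 100% = reference inhibitor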
# Target sequence (P9WQA3 whole entry, looked up): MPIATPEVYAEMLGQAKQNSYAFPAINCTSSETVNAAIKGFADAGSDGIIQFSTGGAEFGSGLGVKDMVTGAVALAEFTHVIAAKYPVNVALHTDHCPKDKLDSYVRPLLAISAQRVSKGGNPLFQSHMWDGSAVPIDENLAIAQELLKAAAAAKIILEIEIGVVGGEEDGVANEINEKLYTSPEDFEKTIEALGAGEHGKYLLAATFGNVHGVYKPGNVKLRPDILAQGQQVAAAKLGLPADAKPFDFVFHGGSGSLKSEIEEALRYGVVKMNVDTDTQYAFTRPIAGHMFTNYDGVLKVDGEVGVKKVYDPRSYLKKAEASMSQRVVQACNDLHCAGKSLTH
# 3CLpro inhibitor = SARS-CoV 3CLpro protease inhibition. P0C6X7. recombinant SARS-CoV 3CLpro, quenched FRET peptide cleavage. inhibition, % at 6 µM. 290,000 compounds, 0.14% hits. AID 1706; in the data active means inhibition above about 12%
# GDH-TPI counter-1 = counter-screen for M. tuberculosis FBA inhibitors: GDH-TPI coupled enzymes; GDH-TPI coupled enzyme counterscreen, NADH absorbance; inhibition, % at 4.8 µM; 360,000 compounds, 1.2% hits; AID 588335; in the data active means inhibition above about 30%;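 further: 0% = DMSO wells and 100% = wells lacking the enzyme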
# Mtb BioA inh = BioA (M. tuberculosis) enzyme inhibition | purified M. tuberculosis BioA enzyme, plate reader | inhibition, % at 9.99 µM | 360,000 compounds, 0.096% hits; in the data active means inhibition above about 40%
# Mtb FBA inh conf = confirmation of M. tuberculosis fructose-bisphosphate aldolase inhibitors. 5,600 compounds, 78% hits. inhibition, % at 1 µM. shares compounds with Mtb FBA inh. purified M. tuberculosis FBA, fluorescence read-out;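 further: 0% = vehicle wells and 100% = reference inhibitor wells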
# GDH-TPI counter-2 = inhibits GDH-TPI coupling enzymes, flagging Mtb FBA hits. shares compounds with Mtb FBA inh. GDH-TPI coupled enzyme counterscreen, fluorescence. inhibition, % at 1 µM. 5,600 compounds, 81% hits. AID 652141; in the data active means inhibition above about 10%
# GDH-TPI DR = counter-screen for M. tuberculosis FBA inhibitors: GDH-TPI dose response; GDH-TPI coupled enzyme assay, fluorescence, artifact counterscreen; IC50, µM; AID 652145; shares compounds with Mtb FBA inh; 170 compounds, 79% hits; call rule not given here
# An asterisk follows results filed as active; nt = no result given; + = active, no number. Unless noted, no stated cut-off is given here; in the data, active means inhibition above about 27%; inactive means the rest.
SMILES,FadD28 FP inh,Mtb FBA inh,3CLpro inhibitor,GDH-TPI counter-1,Mtb BioA inh,Mtb FBA inh conf,GDH-TPI counter-2,others
CCCNS(=O)(=O)c1ccc(CCC(=O)Nc2cc(Cl)ccc2Oc2ccccc2)cc1,-4,-3,3,-19,nt,nt,nt,
CC(=O)Oc1ccc2c(C)c(CC(=O)N3CCN(C(=O)C4COc5ccccc5O4)CC3)c(=O)oc2c1C (stereo not given),0,44*,0,2,-2,3,-3,
O=C1OCC2=C1C(c1ccc(F)cc1)c1cc3c(cc1N2)OCO3 (stereo not given),-2,27*,-7,7,nt,133*,142*,
O=S(=O)(c1ccc2ccccc2c1)N1C=CC(C(F)(F)F)=NCC1,-1,86*,-6,10,-3,-9,-5,
C[C@@H]1CN([C@@H](C)CO)C(=O)Cc2cc(NC(=O)c3ccncc3)ccc2O[C@H]1CN(C)S(=O)(=O)c1ccc(Cl)cc1,nt,nt,nt,nt,-1,nt,nt,
CCN1CCN(CC(=O)c2c(C)n(Cc3ccccc3)c3ccc(OC)cc23)CC1,-3,1,5,5,26,nt,nt,
COc1ccc(/C=N/NC(=O)c2ccc(NC(C)=O)cc2)cc1COc1ccc(F)cc1F,-1,30*,-2,15,-2,75*,59*,
CC(c1ccccc1)N1CCn2c(nc3cc(NC(=O)NC4CCCCC4)ccc32)C1 (stereo not given),-2,57*,2,2,2,56*,52*,
CC1=CC2=NC(=O)CC(C)(C(=O)N(CC(=O)NC3CCCC3)c3ccccc3F)N2C=C1 (stereo not given),-5,47*,4,-8,0,45*,37*,
COc1ccc(CNC(=O)C[C@@H]2C[C@@H]3c4cc(NC(=O)NC5CCCC5)ccc4O[C@@H]3[C@H](CO)O2)cc1,nt,nt,nt,nt,-1,nt,nt,
CCOC(=O)N=Nc1c(O)n(CC)c2ccccc12,-1,-2,4,13,nt,nt,nt,
CN(CCC#N)C(=O)COC(=O)c1cc(Cl)cc(Cl)c1N,-2,93*,5,4,nt,-2,-5,
N#Cc1ccc(-c2ccc(OCC(=O)NCC(=O)Nc3ccc(F)c(F)c3F)cc2)cc1,0,30*,-2,11,-2,+,+,
O=C(C1=C[C@H](c2ccc(Br)cc2)C[C@H](OCc2ccc(CO)cc2)O1)N1CCCCCCC1,nt,nt,nt,nt,-1,nt,nt,
CCc1cc2c(=O)c(-c3nc4ccccc4n3C)c(C)oc2c(CN(CC)CC)c1O,3,14,-4,16,2,nt,nt,
CCc1noc(C)c1C(=O)N1CCN(S(=O)(=O)c2ccc(Cl)cc2)CC1,-3,33*,nt,-10,2,94*,79*,
c1csc(Cn2c(-c3cccs3)nc3ccccc32)c1,-17,63*,-3,34*,5,25,28*,
COc1ccc2[nH]c3c(N4CCc5ccccc5C4)ncnc3c2c1,-1,40*,-3,5,2,1,1,
Cc1ccc(-c2ccc(CO)o2)cc1N,-1,30*,-3,6,nt,187*,121*,
COCCNC(=O)CCc1c(C)nc2c(c(C)nn2-c2ccc(C)cc2)c1C,-1,55*,-2,3,1,63*,49*,
C=C(C)Cn1c2ccc(NC(=S)NCc3ccccc3F)cc2c(=O)n1C,0,36*,nt,0,2,148*,106*,
CCCCCCC[n+]1ccc(-c2cc[n+](CCCCCCC)cc2)cc1,0,2,3,5,-1,nt,nt,
C[C@H](O)C#Cc1cnc2c(c1)C(=O)N([C@H](C)CO)C[C@H](C)[C@@H](CN(C)CC1CCCC1)O2,nt,nt,nt,nt,-2,nt,nt,
COc1ccc(-c2cn(CC[C@H]3CC[C@@H](NC(=O)NC(C)C)[C@H](CO)O3)nn2)cc1,nt,nt,nt,nt,0,nt,nt,
Cc1noc(C)c1NC(=O)Nc1ccc2c(c1)C(=O)N([C@H](C)CO)C[C@H](C)[C@@H](CN(C)S(=O)(=O)c1ccc(F)cc1)OCCCC[C@@H](C)O2,nt,nt,nt,nt,-2,nt,nt,
CCCN1C[C@@H](C)[C@H](OC)CN(C)C(=O)c2cc(NC(=O)Nc3c(C)noc3C)ccc2OC[C@H]1C,nt,nt,nt,nt,0,nt,nt,
CCn1c(=O)c2cc(C(=O)NCCN3CCOCC3)sc2c2ccccc21,-1,75*,-3,25,-1,198*,162*,
Nc1nc(N)c2cc(Sc3ccc(Cl)cc3)ccc2n1,-7,68*,nt,9,-1,64*,59*,
